# Test results as given in PubChem BioAssay (NCATS).
# Records with an inconclusive call do not appear. A call without a number means that no potency is given here. The source made the active and inactive calls. The call rests on the fitted dose curve; in most records, active means well fitted curve in the direction sought with a large enough effect; inconclusive means small, poorly fitted or top-dose-only effect, or another doubt; inactive means no such curve, though single readings can be large; an effect the other way counts as inactive or inconclusive.
# Tests used:
# [1] = tested on: HeLa; experiment: Primary qHTS to identify gynecologic anti-cancer compounds using libraries of approved drugs and bioactive compounds (AID 1345084); conditions: Gynecologic cancer cell panel viability, ATPlite luminescence, 48 h; series mostly up to 57.5 µM; further: nearly all actives have a fitted effect of over 55% in size; further: potency means the concentration at half of the fitted maximal effect
# Procedure, shortened: (§1)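 Luminescence from the ATPlite ATP-monitoring reagent indicates viable cell number; lower signal means cytotoxicity. Cells received compound 16 h after seeding and were exposed for 48 h across five concentrations.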
# [2] = tested on: Hek293T; experiment: as above; conditions: Gynecologic cancer cell panel viability, ATPlite luminescence, 48 h, control line for the selectivity index; series mostly up to 57.5 µM
# Procedure, shortened: as §1
# [3] = tested on: JEG-3; experiment: as above; conditions: Gynecologic cancer cell panel viability, ATPlite luminescence, 48 h; series mostly up to 57.5 µM
# Procedure, shortened: as §1
# [4] = tested on: OV90; experiment: as above; conditions: Gynecologic cancer cell panel viability, ATPlite luminescence, 48 h; series mostly up to 57.5 µM
# Procedure, shortened: as §1
# [5] = tested on: PA-1; experiment: as above; conditions: Gynecologic cancer cell panel viability, ATPlite luminescence, 48 h; series mostly up to 57.5 µM
# Procedure, shortened: as §1
# [6] = tested on: SKOV3; experiment: as above; conditions: Gynecologic cancer cell panel viability, ATPlite luminescence, 48 h; series mostly up to 57.5 µM
# Procedure, shortened: as §1
# [7] = tested on: Tov-21-G; experiment: as above; conditions: Gynecologic cancer cell panel viability, ATPlite luminescence, 48 h; series mostly up to 57.5 µM
# Procedure, shortened: as §1
# [8] = tested on: Tov112D; experiment: as above; conditions: Gynecologic cancer cell panel viability, ATPlite luminescence, 48 h; series mostly up to 57.5 µM
# Procedure, shortened: as §1
# [9] = Drug repurposing screens with cells derived from glioblastoma tumor samples (AID 1345199); conditions: GBM patient neurospheres viability, ATP luminescence, 48 h; Potency: tumour line A unless noted; series mostly up to 45.9 µM; further: nearly all actives have a fitted effect of over 40% in size
# Procedure, shortened: (§2)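 Primary testing used CD133+ neurospheres from four GBM patients, seven concentrations, 48 h exposure and ATP-based viability; confirmation added three slower-growing patient lines.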
# [10] = tested on: astro; experiment: as above; conditions: viability, ATP luminescence, 48 h; series mostly up to 45.9 µM
# Procedure, shortened: as §2
SMILES,Potency [1],Potency [2],Potency [3],Potency [4],Potency [5],Potency [6],Potency [7],Potency [8],Potency [9],Potency [10]
CCOC(=O)Nc1ccc(NCc2ccc(F)cc2)cc1N,inactive,inactive,inactive,inactive,inactive,inactive,inactive,inactive,–,–
CC[N+]1(CCOC(=O)C(O)(c2ccccc2)c2ccccc2)CCCCC1,inactive,inactive,inactive,inactive,inactive,inactive,inactive,inactive,inactive,inactive
CN1CCN(c2ccc([N+](=O)[O-])c3no[n+]([O-])c23)CC1,inactive,inactive,inactive,inactive,inactive,inactive,inactive,inactive,–,–
CC(C)NCC(O)c1ccc([N+](=O)[O-])cc1 (stereo not drawn),inactive,inactive,inactive,inactive,inactive,inactive,inactive,inactive,inactive,inactive
CCN1CCN(C(=O)Cc2ccc(Nc3ncc(F)c(Nc4ccc(C(=O)Nc5ccccc5Cl)cc4)n3)cc2)CC1,8.91 µM (active),25.1 µM (active),inactive,inactive,25.1 µM (active),15.8 µM (active),28.2 µM (active),2.51 µM (active),–,–
Cc1ccc(Cl)c(O)c1,inactive,inactive,inactive,inactive,inactive,inactive,inactive,inactive,inactive,inactive
CS(=O)(=O)c1ccc(C(=O)C2C(=O)CCCC2=O)c([N+](=O)[O-])c1,inactive,inactive,inactive,inactive,inactive,inactive,inactive,inactive,inactive,inactive
COc1nn(CSP(=S)(OC)OC)c(=O)s1,inactive,inactive,inactive,inactive,–,–,–,–,–,–
CCN(CC)C(=O)c1ccc(C2=CC3(CCNCC3)Oc3cccc(O)c32)cc1,inactive,inactive,inactive,inactive,inactive,inactive,inactive,inactive,–,–
O=C1C(I)=CC(=C(c2cc(I)c(O)c(I)c2)c2ccccc2C(=O)O)C=C1I,inactive,inactive,inactive,inactive,inactive,inactive,inactive,inactive,inactive,–
O=C(N[C@H]1CN2CCC1CC2)c1ccc(Cl)cc1,inactive,inactive,inactive,inactive,inactive,inactive,inactive,inactive,–,–
S=C(NC1CCCCC1)N1CCC(c2cnc[nH]2)CC1,inactive,inactive,inactive,inactive,inactive,inactive,inactive,inactive,–,–
O=C(O)COc1ccccc1,inactive,inactive,inactive,inactive,inactive,inactive,inactive,inactive,inactive,inactive
CCc1c(C(=O)C(N)=O)c2c(OCC(=O)O)cccc2n1Cc1ccccc1,inactive,inactive,inactive,inactive,inactive,inactive,inactive,inactive,–,–
O=S(=O)(O)C(F)(F)C(F)(F)C(F)(F)C(F)(F)C(F)(F)C(F)(F)C(F)(F)C(F)(F)F,inactive,inactive,inactive,inactive,inactive,inactive,inactive,inactive,inactive,–
Oc1ccc2c3c1O[C@H]1[C@@H](O)C=C[C@H]4[C@@H](C2)NCC[C@@]341,inactive,inactive,inactive,inactive,inactive,inactive,inactive,inactive,inactive,inactive
O=C(Oc1ccc([N+](=O)[O-])cc1)N1CCN(Cc2cccc(Oc3ccccc3)c2)CC1,inactive,inactive,inactive,inactive,inactive,inactive,inactive,inactive,–,–
O=C(NCC1CCOCC1)c1cnc(Nc2ccc(Cl)cc2Cl)nc1C(F)(F)F,inactive,inactive,inactive,inactive,inactive,inactive,inactive,inactive,–,–
CN[C@@H](C)[C@H](O)c1ccccc1,inactive,inactive,inactive,inactive,inactive,inactive,inactive,inactive,inactive,inactive
CC1=C(C(=O)O)N2C(=O)[C@@H](N)[C@H]2SC1,inactive,inactive,inactive,inactive,inactive,inactive,inactive,inactive,–,–
CC(=O)NCCc1c[nH]c2ccccc12,inactive,inactive,inactive,inactive,inactive,inactive,inactive,inactive,–,–
O=C(O)COc1nc(Cl)c(Cl)cc1Cl,inactive,inactive,inactive,inactive,inactive,inactive,inactive,inactive,inactive,inactive
O=C(Oc1ccc([N+](=O)[O-])cc1)N1CCC(C(O)(c2ccc3c(c2)OCO3)c2ccc3c(c2)OCO3)CC1,inactive,inactive,inactive,inactive,inactive,inactive,inactive,inactive,–,–
